Our source for the outcome and AC50 values is PubChem BioAssay (EPA / NIEHS).

Experiment [1] can be described thus: ATG_PBREM_CIS: Attagene CIS-FACTORIAL HepG2 Assay for human Phenobarbital-responsive Enhancer Module (PBREM) (AID 2282955). The settings on record: HepG2 PBREM cis-reporter, Attagene multiplexed transcription; actives raise or lower the signal. In a few lines:
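Cells were transfected with cis-element reporter units and treated for 24 h, after which RNA was extracted and reporter transcripts measured by RT-PCR and capillary electrophoresis.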

In experiment [2] the target is Paired box protein Pax-6 (Homo sapiens) (UniProt P26367). As to the kind of experiment: ATG_Pax6_CIS: Attagene CIS-FACTORIAL HepG2 Assay for human Paired Box 6 (PAX6) (AID 2282956). The settings on record: HepG2 CIS-FACTORIAL PAX6 reporter transcription, RNA readout; actives raise or lower the signal. In a few lines: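 After twenty-four hours of chemical exposure, transfected HepG2 cells are harvested for RNA. Cis-promoter reporter transcripts are amplified, fluorescently labelled and sized by capillary electrophoresis, with gain and loss of signal scored against DMSO.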
Paired box protein Pax-6 (Homo sapiens), sequence (P26367 whole entry, looked up): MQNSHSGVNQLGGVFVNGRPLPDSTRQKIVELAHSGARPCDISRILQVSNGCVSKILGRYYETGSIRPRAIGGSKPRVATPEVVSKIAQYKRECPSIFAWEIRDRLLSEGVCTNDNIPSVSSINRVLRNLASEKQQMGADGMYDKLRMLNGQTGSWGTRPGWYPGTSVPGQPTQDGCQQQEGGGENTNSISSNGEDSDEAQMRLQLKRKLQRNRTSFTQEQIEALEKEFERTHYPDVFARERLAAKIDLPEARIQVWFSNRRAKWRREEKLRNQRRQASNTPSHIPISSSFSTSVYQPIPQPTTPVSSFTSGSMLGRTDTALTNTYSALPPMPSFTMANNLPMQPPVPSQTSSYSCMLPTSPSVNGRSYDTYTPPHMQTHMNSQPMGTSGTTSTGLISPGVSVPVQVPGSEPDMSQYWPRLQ

A short description of experiment [3]: ATG_PXRE_CIS: Attagene CIS-FACTORIAL HepG2 Assay for human Pregnane X Receptor Element (PXRE) (AID 2282957). The following applies: HepG2 Attagene CIS-FACTORIAL PXRE reporter, mRNA; actives raise or lower the signal. In a few lines: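 HepG2 cells transiently transfected with cis-element-driven multiplexed reporter units; after 24 h chemical exposure, reporter mRNA measured by RT-PCR, 6-FAM labelling, HpaI digestion and capillary electrophoresis. Bidirectional fitting relative to DMSO.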

Experiment [4] is described as follows: ATG_PPRE_CIS: Attagene CIS-FACTORIAL HepG2 Assay for human Peroxisome Proliferator-activated Response Element (PPRE) (AID 2282958). The settings on record: HepG2 PPRE cis-element reporter, Attagene transcription factor profiling; actives raise or lower the signal. A digest of the protocol:
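In this cell-based multiplex, a PPRE cis element drives a reporter sequence in transiently transfected HepG2 cells. Following 24 h treatment, labeled cDNA amplicons are sized and quantified by capillary electrophoresis, with DMSO defining baseline.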

A short description of experiment [5]: ATG_RORE_CIS: Attagene CIS-FACTORIAL HepG2 Assay for human RAR-related Orphan Receptor Element (RORE) (AID 2282959). The settings on record: HepG2 Attagene cis-factorial RORE reporter, mRNA; actives raise or lower the signal. A digest of the protocol: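 Endogenous factor activity at a cis response element is read as reporter transcript levels in HepG2 cells, 24 h post-dose. Transcripts are quantified by RT-PCR with capillary electrophoresis, and data fitted in both directions against DMSO.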

Experiment [6] can be described thus: ATG_Sox_CIS: Attagene CIS-FACTORIAL HepG2 Assay for human SRY-box transcription factor (SOX) (AID 2282960). The following applies: HepG2 Attagene cis-factorial SOX reporter, mRNA; actives raise or lower the signal. In a few lines:
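Measures mRNA induction of a SOX1-associated reporter in HepG2 after 24 h dosing. Fluorescently labelled RT-PCR fragments are separated by capillary electrophoresis, and gain or loss relative to DMSO control is fitted.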

The target in experiment [7] is Transcription factor Sp1 (Homo sapiens) (UniProt P08047). As to the kind of experiment: ATG_Sp1_CIS: Attagene CIS-FACTORIAL HepG2 Assay for human Specificity Protein 1 (Sp1) (AID 2282961). The following applies: HepG2 Sp1 cis-reporter transcription, actives raise or lower the signal. A digest of the protocol: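 Cells: HepG2, transiently transfected with cis-regulated multiplexed reporters. Exposure: 24 h. Detection: reporter transcripts amplified, fluorescently labeled, restriction-digested and sized by capillary electrophoresis. Analysis: bidirectional fit relative to DMSO.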
Transcription factor Sp1 (Homo sapiens), sequence (P08047 whole entry, looked up): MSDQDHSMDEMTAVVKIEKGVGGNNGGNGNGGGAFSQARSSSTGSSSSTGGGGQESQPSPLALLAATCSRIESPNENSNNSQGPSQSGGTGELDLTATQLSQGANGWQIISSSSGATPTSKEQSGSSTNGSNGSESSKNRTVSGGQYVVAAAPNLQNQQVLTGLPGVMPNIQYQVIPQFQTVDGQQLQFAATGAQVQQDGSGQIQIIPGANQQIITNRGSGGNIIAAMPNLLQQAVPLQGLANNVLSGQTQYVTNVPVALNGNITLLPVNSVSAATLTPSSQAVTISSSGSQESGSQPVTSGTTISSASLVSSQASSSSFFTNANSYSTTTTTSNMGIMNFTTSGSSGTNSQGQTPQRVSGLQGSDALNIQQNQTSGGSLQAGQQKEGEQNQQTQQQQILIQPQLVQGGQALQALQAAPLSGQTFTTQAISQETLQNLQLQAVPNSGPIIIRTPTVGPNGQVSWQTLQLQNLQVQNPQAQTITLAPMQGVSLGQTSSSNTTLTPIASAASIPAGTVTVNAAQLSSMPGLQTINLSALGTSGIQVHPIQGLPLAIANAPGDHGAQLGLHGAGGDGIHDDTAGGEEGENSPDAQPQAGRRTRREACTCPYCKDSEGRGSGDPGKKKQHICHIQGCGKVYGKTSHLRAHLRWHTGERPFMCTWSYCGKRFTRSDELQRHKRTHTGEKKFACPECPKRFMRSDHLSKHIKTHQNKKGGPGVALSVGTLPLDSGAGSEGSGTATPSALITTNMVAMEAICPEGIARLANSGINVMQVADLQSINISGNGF

A short description of experiment [8]: ATG_TA_CIS: Attagene CIS-FACTORIAL HepG2 Assay for human TA Basal Promoter (AID 2282964). The following applies: HepG2 Attagene CIS-factorial TA basal promoter reporter; actives raise or lower the signal. In a few lines:
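Read-out: fluorescent reporter-transcript fragments resolved by capillary electrophoresis after RT-PCR and HpaI digestion. Source: HepG2 cells carrying transiently transfected multi-reporter cis constructs, treated 24 h. Endpoint fitted bidirectionally relative to DMSO.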

Experiment [9] in a line: ATG_TAL_CIS: Attagene CIS-FACTORIAL HepG2 Assay for human TAL Basal Promoter (AID 2282966).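 Further: background control endpoint measuring basal TAL promoter reporter mRNA not a specific factor.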 The following applies: HepG2 Attagene cis-factorial TAL promoter reporter; actives raise or lower the signal. A digest of the protocol:
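HepG2 cells transiently transfected with multiplexed cis-promoter reporter units, dosed 24 h. Reporter mRNA quantified by RT-PCR, 6-FAM labelling, HpaI digestion and capillary electrophoresis; TAL basal promoter serves as background control, fitted bidirectionally versus DMSO.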

Experiment [10] can be described thus: ATG_TGFb_CIS: Attagene CIS-FACTORIAL HepG2 Assay for human Transforming Growth Factor (TGF) (AID 2282967). The settings on record: HepG2 Attagene CIS TGFb reporter, mRNA transcription; actives raise or lower the signal. A digest of the protocol: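 Transient MRTU transfection of HepG2 (FuGene 6). Dose 24 h. TriZol RNA, oligo(dT) RT, PCR, 6-FAM primer extension, HpaI cut, CE. Bidirectional fit, DMSO = baseline.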

The nature of experiment [11]: ATG_VDRE_CIS: Attagene CIS-FACTORIAL HepG2 Assay for human Vitamin D Receptor Element (VDRE) (AID 2282968). The settings on record: HepG2 VDRE cis-reporter transcription, actives raise or lower the signal. A digest of the protocol: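 Reporter mRNA induction, quantified by capillary electrophoresis of fluorescently labelled RT-PCR products, was read 24 h after dosing HepG2 cells carrying transiently transfected cis-regulated reporter units; gain or loss relative to DMSO.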

Experiment [12] addresses X-box-binding protein 1 (Homo sapiens) (UniProt P17861). As to the kind of experiment: ATG_Xbp1_CIS: Attagene CIS-FACTORIAL HepG2 Assay for human X-box Binding Protein 1 (XBP1) (AID 2282972). The following applies: HepG2 XBP1 cis-element reporter, Attagene multiplex; actives raise or lower the signal. In a few lines: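 After a 24-hour chemical exposure of HepG2 cells carrying cis-regulated reporters, reporter mRNA levels are assessed. Quantification uses RT-PCR, 6-FAM labelling and capillary electrophoresis. Gain- or loss-of-signal is fitted against DMSO.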

Experiment [13] is described as follows: ATG_M_19_TRANS: Attagene TRANS-FACTORIAL HepG2 Assay for M19 Transcription Factor (Internal Marker) (AID 2282974; active means hit-call score of the fitted dose curve at least 0.9, where 1 is the maximum). The following applies: HepG2 Attagene TRANS-FACTORIAL M19 internal marker reporter. A digest of the protocol: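 Reporter mRNA induction was measured in transfected HepG2 cells 24 h after dosing. Endpoint fitted upward relative to DMSO and serves as a background control within the multiplexed TRANS panel.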

Experiment [14] in a line: ATG_SREBP_CIS: Attagene CIS-FACTORIAL HepG2 Assay for human Sterol Regulatory Element Binding (SREBP) (AID 2282962). The following applies: HepG2 Attagene cis-factorial SREBP reporter, mRNA; actives raise or lower the signal. In a few lines:
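Twenty-four hours after chemical dosing of transfected HepG2 cultures, reporter RNA was converted to cDNA, amplified, end-labelled with 6-FAM and resolved by capillary electrophoresis. Responses were fitted relative to DMSO.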

The target of experiment [15] is Signal transducer and activator of transcription 3 (Homo sapiens) (UniProt P40763). In words: ATG_STAT3_CIS: Attagene CIS-FACTORIAL HepG2 Assay for human Signal Transducer and Activator of Transcription 3 (STAT3) (AID 2282963). The settings on record: HepG2, Attagene cis-factorial STAT3 reporter transcription; actives raise or lower the signal. A digest of the protocol: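 Endogenous STAT3-responsive cis-element activity was read in transiently transfected HepG2 cells after 24 h treatment. Reporter transcripts were quantified via RT-PCR and capillary electrophoresis, with DMSO as negative control and bidirectional curve fitting.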
Signal transducer and activator of transcription 3 (Homo sapiens), sequence (P40763 whole entry, looked up): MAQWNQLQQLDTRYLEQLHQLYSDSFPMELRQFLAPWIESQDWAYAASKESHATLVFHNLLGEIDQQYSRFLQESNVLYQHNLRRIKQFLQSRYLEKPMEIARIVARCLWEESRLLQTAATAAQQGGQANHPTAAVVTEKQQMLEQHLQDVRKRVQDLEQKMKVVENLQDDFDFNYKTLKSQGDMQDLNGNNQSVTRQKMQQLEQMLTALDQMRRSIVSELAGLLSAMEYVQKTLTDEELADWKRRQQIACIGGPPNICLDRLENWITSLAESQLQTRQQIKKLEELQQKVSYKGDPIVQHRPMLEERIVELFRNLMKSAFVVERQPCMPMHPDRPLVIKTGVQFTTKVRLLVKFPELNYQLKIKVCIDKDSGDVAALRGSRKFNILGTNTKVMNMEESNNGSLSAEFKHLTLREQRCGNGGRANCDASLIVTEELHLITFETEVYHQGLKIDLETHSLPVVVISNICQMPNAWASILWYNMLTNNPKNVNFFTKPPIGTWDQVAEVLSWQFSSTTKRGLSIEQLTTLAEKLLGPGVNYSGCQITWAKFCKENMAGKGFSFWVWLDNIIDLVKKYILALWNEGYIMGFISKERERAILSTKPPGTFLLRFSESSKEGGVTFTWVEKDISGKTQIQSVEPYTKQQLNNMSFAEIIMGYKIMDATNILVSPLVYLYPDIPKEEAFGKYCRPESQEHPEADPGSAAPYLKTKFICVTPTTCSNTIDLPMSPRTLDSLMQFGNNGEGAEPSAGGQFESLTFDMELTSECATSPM

Experiment [16] is described as follows: ATG_TCF_b_cat_CIS: Attagene CIS-FACTORIAL HepG2 Assay for human T-Cell-Factor with beta-catenin (TCF/b-cat) (AID 2282965). The following applies: HepG2 TCF/beta-catenin cis-reporter transcription, actives raise or lower the signal. A digest of the protocol:
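Endogenous transcription factor activity is captured through cis-promoter reporter constructs transiently introduced into human HepG2 liver cells. Induced reporter mRNA is measured after 24 h and fitted bidirectionally relative to DMSO.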

The target in experiment [17] is Nuclear receptor subfamily 1 group I member 3 (Homo sapiens) (UniProt Q14994). In words: ATG_CAR_TRANS: Attagene TRANS-FACTORIAL HepG2 Assay for human Constitutive Androstane Receptor (CAR) (AID 2282969; active means hit-call score of the fitted dose curve at least 0.9, where 1 is the maximum;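 further: activators raise reporter mRNA above DMSO so AC50 marks induction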). The settings on record: HepG2 Attagene TRANS-FACTORIAL CAR reporter. In a few lines: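 Readout is reporter mRNA induction, quantified by fluorescent primer extension and capillary electrophoresis after RT-PCR. Cells were HepG2 transiently carrying chimeric NR-Gal4 constructs with GAL4-UAS reporters, treated for 24 h; activity scored upward from DMSO.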
Nuclear receptor subfamily 1 group I member 3 (Homo sapiens), sequence (Q14994 whole entry, looked up, the tested form may be a part): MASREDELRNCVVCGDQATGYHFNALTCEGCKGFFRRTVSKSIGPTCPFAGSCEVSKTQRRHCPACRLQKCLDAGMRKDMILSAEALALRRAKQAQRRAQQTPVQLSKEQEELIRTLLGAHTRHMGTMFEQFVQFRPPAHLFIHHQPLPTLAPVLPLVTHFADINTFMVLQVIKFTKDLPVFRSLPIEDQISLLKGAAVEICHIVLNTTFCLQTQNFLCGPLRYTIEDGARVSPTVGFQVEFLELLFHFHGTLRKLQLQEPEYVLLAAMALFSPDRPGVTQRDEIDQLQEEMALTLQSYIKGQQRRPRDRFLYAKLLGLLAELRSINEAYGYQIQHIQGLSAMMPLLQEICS

For experiment [18], the target named is Estrogen receptor (Homo sapiens) (UniProt P03372). As to the kind of experiment: ATG_ERa_TRANS: Attagene TRANS-FACTORIAL HepG2 Assay for human Estrogen Receptor alpha (ERa) (AID 2282970; active means hit-call score of the fitted dose curve at least 0.9, where 1 is the maximum). The settings on record: HepG2 Attagene TRANS ERa GAL4 reporter, mRNA. A digest of the protocol:
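HepG2 cells transiently transfected with multiplexed GAL4-UAS reporter units read out chimeric NR-Gal4 activity. After 24 h compound exposure, reporter mRNA was quantified by RT-PCR, 6-FAM labeling, HpaI digestion and capillary electrophoresis, relative to DMSO.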

The target of experiment [19] is Steroid hormone receptor ERR1 (Homo sapiens) (UniProt P11474). As to the kind of experiment: ATG_ERRa_TRANS: Attagene TRANS-FACTORIAL HepG2 Assay for human Estrogen-Related Receptor alpha (ERRa) (AID 2282971; active means hit-call score of the fitted dose curve at least 0.9, where 1 is the maximum). The settings on record: HepG2 Attagene TRANS reporter, ERRa transactivation. In a few lines: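 HepG2 cells transiently transfected with GAL4-UAS reporter units and chimeric NR-Gal4 constructs; after 24 hour compound incubation, reporter mRNA quantified by RT-PCR, fluorescent labelling and capillary electrophoresis, gain of signal versus DMSO.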
Steroid hormone receptor ERR1 (Homo sapiens), sequence (P11474 whole entry, looked up, the tested form may be a part): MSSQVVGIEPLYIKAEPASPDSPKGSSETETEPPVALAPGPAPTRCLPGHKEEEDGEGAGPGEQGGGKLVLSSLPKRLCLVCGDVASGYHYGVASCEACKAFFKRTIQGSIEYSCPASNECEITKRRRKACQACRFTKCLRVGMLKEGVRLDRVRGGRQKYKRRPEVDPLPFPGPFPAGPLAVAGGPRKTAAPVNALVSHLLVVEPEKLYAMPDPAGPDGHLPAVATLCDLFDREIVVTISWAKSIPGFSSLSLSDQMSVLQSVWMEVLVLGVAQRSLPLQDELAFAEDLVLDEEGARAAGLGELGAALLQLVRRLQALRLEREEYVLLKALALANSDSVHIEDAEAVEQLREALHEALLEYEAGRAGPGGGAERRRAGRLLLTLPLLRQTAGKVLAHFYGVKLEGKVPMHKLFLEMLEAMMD

A short description of experiment [20]: ATG_GAL4_TRANS: Attagene TRANS-FACTORIAL HepG2 Assay for GAL4 (Internal Marker) (AID 2282976; active means hit-call score of the fitted dose curve at least 0.9, where 1 is the maximum). The following applies: HepG2 Attagene TRANS GAL4 internal marker reporter. A digest of the protocol: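 Background-control readout: GAL4-UAS reporter transcript in transiently transfected HepG2 cells after 24 h compound exposure. Measured by RT-PCR, 6-FAM primer extension, HpaI digest and capillary electrophoresis; gain-of-signal fit versus DMSO.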

Each structure is given as a SMILES string. Where “and” joins values, the source holds several entries; their conditions need not be identical. Equal entries are not always repeated. Inconclusive results are not listed. A structure can be active in one record and inactive in another. Calls of active or inactive are those of the source. How the source made its calls, unless noted: active means hit-call score of the fitted dose curve at least 0.9, where 1 is the maximum; inactive means score below 0.9.

Estrogen receptor (Homo sapiens), sequence (P03372 whole entry, looked up, the tested form may be a part): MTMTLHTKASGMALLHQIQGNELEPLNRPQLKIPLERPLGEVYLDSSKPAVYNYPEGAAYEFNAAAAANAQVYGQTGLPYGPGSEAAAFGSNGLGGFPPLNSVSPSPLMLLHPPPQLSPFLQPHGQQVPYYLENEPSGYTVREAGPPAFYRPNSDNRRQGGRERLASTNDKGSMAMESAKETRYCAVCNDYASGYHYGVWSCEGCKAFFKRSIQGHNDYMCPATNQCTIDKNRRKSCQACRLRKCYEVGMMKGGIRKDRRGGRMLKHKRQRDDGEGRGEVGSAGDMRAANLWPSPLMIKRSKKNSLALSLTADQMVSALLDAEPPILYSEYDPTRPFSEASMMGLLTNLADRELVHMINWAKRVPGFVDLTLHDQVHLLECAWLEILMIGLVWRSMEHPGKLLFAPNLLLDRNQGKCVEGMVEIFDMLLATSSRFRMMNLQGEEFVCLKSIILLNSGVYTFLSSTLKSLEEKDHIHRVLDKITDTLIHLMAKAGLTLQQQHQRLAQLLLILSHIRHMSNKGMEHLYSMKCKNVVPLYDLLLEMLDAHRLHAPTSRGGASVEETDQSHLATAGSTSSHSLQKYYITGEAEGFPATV
X-box-binding protein 1 (Homo sapiens), sequence (P17861 whole entry, looked up): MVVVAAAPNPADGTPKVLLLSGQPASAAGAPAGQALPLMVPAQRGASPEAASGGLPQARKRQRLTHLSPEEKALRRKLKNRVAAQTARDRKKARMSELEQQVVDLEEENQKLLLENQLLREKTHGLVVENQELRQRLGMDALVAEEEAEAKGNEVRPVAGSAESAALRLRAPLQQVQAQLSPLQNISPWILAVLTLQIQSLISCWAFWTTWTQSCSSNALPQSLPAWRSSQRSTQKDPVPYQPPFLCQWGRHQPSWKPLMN

Consider `O=C(c1ccc(OCCN2CCCCC2)cc1)c1c(-c2ccc(O)cc2)sc2cc(O)ccc12`, for which the result in experiment [1], in experiment [2], in experiment [3], in experiment [4], in experiment [5] and in experiment [6] was inactive. Further, the compound was classed as inactive in experiment [7], in experiment [8], in experiment [9], in experiment [10], in [11] and in [12]. Besides, in [13], the outcome was inactive. Besides, the AC50 in experiment [2] is 11.1 µM (active) [middle of 4 runs]; in experiment [3], 2.79 µM (active) [middle of 4 runs]; in experiment [5] it was 11.1 µM (active) and 15.6 µM (active); in experiment [6], 13 µM (active) and 18 µM (active); in experiment [7] it was 11.1 µM (active) and 16.7 µM (active); in experiment [8] it was 19.3 µM (active) and 8.31 µM (active). The half-maximal activity concentration (AC50) in [9] is 20.4 µM (active) and 11.1 µM (active); in [10], 14.7 µM (active); in [12] it was 11.1 µM (active) and 8.64 µM (active) and 12 µM (active).
As for `Cc1cccc(O)c1`, the result in experiment [1], in [2], in experiment [3], in experiment [4], in experiment [5] and in [6] was inactive. Besides, the compound was classed as inactive in experiment [7], in experiment [14], in experiment [15], in experiment [8], in experiment [16] and in experiment [9]. Besides, the call in [10], in [17], in experiment [18] and in experiment [12] was inactive.
In the case of `CCCCOCCOCCOCCO`, the outcome in [1], in [2], in [3], in experiment [4], in [5] and in experiment [6] was inactive. Also, the call in experiment [7], in experiment [14], in experiment [15], in experiment [8], in [16] and in experiment [9] was inactive. The compound was classed as inactive in experiment [11], in experiment [18], in experiment [19], in experiment [12], in experiment [13] and in [20].
Take `CC(C)=CC(=O)O`: the result in experiment [1], in [2], in experiment [4], in [5], in experiment [6] and in experiment [7] was inactive. Moreover, the compound was classed as inactive in experiment [14], in [15], in [8], in experiment [16], in experiment [9] and in experiment [10]. For the same compound, the compound was called inactive in experiment [11], in experiment [12] and in [20]. Besides, the AC50 in experiment [3] was 99.5 µM (active); in [18] it was 49.1 µM (active).

Usually AC50 stands for the concentration at which the activity in the assay is half-maximal.
